Reference: PubChem BioAssay (EPA / NIEHS)
Calls of active or inactive are those of the source. How the source made its calls: active means hit-call score of the fitted dose curve at least 0.9, where 1 is the maximum; inactive means score below 0.9.

read-out: Caspase-3 (Homo sapiens) (UniProt P42574); assay: LTEA_HepaRG_CASP3: Life Technologies and Expression Analysis (LTEA) Assay for cysteine-aspartic acid protease (CASP3) using HepaRG (AID 2283477); details: mRNA level, 48 h; actives raise or lower the signal
Protocol: LTEA_HepaRG is a cell based, multiplexed-readout assay that uses HepaRG, a human liver cell line, with measurements taken at 48 hours after chemical dosing on a 96-well plate.LTEA_HepaRG_CASP3 is one of 102 assay component(s) measured in the LTEA HepaRG cell culture assay. It is a marker of Cell proliferation, survival, death.Data from the assay component LTEA_HepaRG_CASP3 was analyzed into 1 endpoint. This assay endpoint, LTEA_HepaRG_CASP3, was analyzed with bidirectional fitting relative to DMSO as the negative control and baseline of activity. Using a type of inducible reporter, measures of mRNA induction for gain or loss-of-signal activity can be used to understand regulation of transcription factor activity. To generalize the intended target to other relatable targets, this assay endpoint is annotated to the protease intended target family, where the subfamily is cysteine protease.
A total of 1060 chemcials from the ToxCast library were tested in eight-point concentration-response experiments. Cell culture and cytotoxicity assays were conducted at Thermo Fisher Scientific's Custom Services facility (Madison, WI). A single lot of human HepaRG cells (Thermo Fisher Scientific, Frederick, MD) was used for the cell culture experiments. 96-well format collagen type I coated plates of human HepaRG cells were prepared using established methods. Briefly, cryopreserved HepaRG cells were thawed, plated at a density of approximately 100,000 cells/well in HepaRG Thaw, Plate, and General Purpose media (HPRG770, Thermo Fisher Scientific), and incubated for 48 hours. 0.5% DMSO was selected as vehicle control to balance the requisite need of DMSO in HepaRG cultures to maintain differentiation (for example, baseline metabolism, proportions of hepatocytes vs. cholangiocytes), while enabling further hepatic receptor pathway activation (for example, PXR and CAR) in response to chemical exposure. 48 hours after plating, the culture medium was replaced with HepaRG Serum-Free Incudtion Media. Cells were exposed to each test chemical in duplicate and maintained in CO2 incubators for another 48 hours. Chemical plates were thawed to room temperature and 200x concentrations of treatment groups were prepared. 8-point conentration-reponse curves were made with the highest exposure at 100 uM, followed by half-log dilutions, all in 0.5% DMSO. Each test plate contained variouse controls, induction positive controls (1mM phenobarbital), cytotoxicity positive controls ([…] aflatoxin B1), vehicle controls (0.5% DMSO), and total lysis controls (0.5% DMSO). Cell morphology images were taken using an Essen IncuCyte FLR automated microscope, with six 96-well plates imaged in about 24 minutes. Images were captured and exported and JPEG files. Spent culture media was transfered to black-well plates for the LDH assay, and remaining media was sorted at -80 C for later use. Cells were treated with RLT buffer and frozen until shipped for gene expression analysis. Total RNA was isolated from the cell suspension in 75 uL of Buffer RLT (Qiagen, Germantown, MD 20874) by Quintiles/Expression Analysis (Durham, NC) using a custom isolation procedure. Total RNA from each plate well was transferred to a preamplification plate. Fluidigm's 96.96 Dynamic ArrayTM (Fluidigm, Amsterdam, the Netherlands) technology was used for gene expression analyses by quantitative reverse transcription polymerase chain reaction (qRT-PCR, performed by Quintiles/Expression Analysis, Durham, NC)89. Standard TaqManTM Assays (Applied Biosystems/ThermoFisher Scientific, Foster City, CA) were used to assess the expression of 93 genes selected based on their selectivity and sensitivity to important hepatic receptors known to be modulated by environmental chemicals; importance in human hepatocyte functionality; and hepatotoxicity. […]

Caspase-3 (Homo sapiens), sequence (P42574 whole entry, looked up): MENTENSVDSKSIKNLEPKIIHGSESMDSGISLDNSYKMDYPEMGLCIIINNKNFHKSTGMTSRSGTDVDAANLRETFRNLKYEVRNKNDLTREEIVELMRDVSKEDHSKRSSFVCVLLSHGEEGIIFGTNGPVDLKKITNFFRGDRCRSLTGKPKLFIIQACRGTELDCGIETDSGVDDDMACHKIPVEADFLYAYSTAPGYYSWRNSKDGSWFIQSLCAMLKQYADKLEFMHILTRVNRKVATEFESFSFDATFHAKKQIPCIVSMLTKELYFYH

| Structure (SMILES) | outcome |
| --- | --- |
| O=P(Oc1ccccc1)(Oc1ccccc1)Oc1ccccc1 | inactive |
| CCC(C)(C)c1ccc(O)cc1 | inactive |
| ClC(Cl)c1ccccc1 | inactive |
| Cc1ccc(O)cc1C | inactive |
| CCN(CC)c1ccccc1 | inactive |
| CCOS(=O)(=O)OCC | inactive |
| Cc1ccc(N)cc1N | inactive |
| Nc1ccc(Cl)cc1 | inactive |
| CCOP(=S)(Oc1ccc([N+](=O)[O-])cc1)c1ccccc1 (stereo not given) | inactive |
| O=[N+]([O-])c1ccc(Cl)c(Cl)c1 | inactive |
| ClC1=C(Cl)C2(Cl)C3C(Cl)C(Cl)CC3C1(Cl)C2(Cl)Cl (stereo not given) | inactive |
| O=[N+]([O-])c1ccccc1 | inactive |
| CCOc1ccc(C(C)(C)COCc2cccc(Oc3ccccc3)c2)cc1 | inactive |
| Nc1cc2c3c(c1)C(c1ccccc1)=N[C@@H](NC(=O)c1cccnc1)C(=O)N3CC2 | inactive |
| Cc1cccc(N)c1 | inactive |
| CC(Cl)(Cl)C(=O)O | inactive |
| Cc1ccc([N+](=O)[O-])cc1C | inactive |
| CCCCCCCc1ccc(O)cc1 | inactive |
| CCNc1nc(Cl)nc(NC(C)(C)C)n1 | inactive |
| CN(C)C(=O)Cl | inactive |

| Structure (SMILES) | outcome |
| --- | --- |
| CC(C)(C)c1ccc(O)cc1 | inactive |
| c1ccc2c(c1)Nc1ccccc1S2 | inactive |
| CC(Cc1ccc(OCC(=O)O)cc1)NCC(O)c1csc(C(F)(F)F)n1 (stereo not given) | inactive |
| c1nc[nH]n1 | inactive |
| CCOP(=S)(OCC)SCSCC | inactive |
| COCCOCCO | inactive |
| Nc1ccc2ccccc2c1 | inactive |
| CCCCN(CCCC)SN(C)C(=O)Oc1cccc2c1OC(C)(C)C2 | inactive |
| CCCCN(CCCC)N=O | inactive |
| CCC1(c2ccccc2)C(=O)N=C(O)NC1=O (stereo not given) | inactive |
| [N-]=[N+]=[N-] | inactive |
| ClC(Cl)(Cl)c1ccccc1 | inactive |
| CSC(C)(C)C=NO | inactive |
| OCC1CO1 (stereo not given) | inactive |
| O=C(O)C1C(C(=O)O)C2(Cl)C(Cl)=C(Cl)C1(Cl)C2(Cl)Cl (stereo not given) | inactive |
| CCCN(CCC)c1c([N+](=O)[O-])cc(C(C)C)cc1[N+](=O)[O-] | inactive |
| CCCCc1ccccc1 | inactive |
| c1cc2c3c(cccc3c1)CC2 | inactive |
| O=P1(N(CCCl)CCCl)NCCCO1 (stereo not given) | inactive |
| c1ccc(OP(Oc2ccccc2)Oc2ccccc2)cc1 | inactive |
